Screens from PubChem.
An excerpt weighted towards active compounds, which were near 10% of everything screened.
HP1b chromo inh – HTS for Inhibitors of HP1-beta Chromodomain Interactions with Methylated Histone Tails | Chromobox protein homolog 1 (Homo sapiens), P83916 | 390,000 compounds, 0.56% hits | Potency, µM (top dose mostly 114 µM), for inactives: at the highest dose activity change, negative = inhibition, actives largely listed as inhibitors | AlphaScreen HP1-beta / biotin-H3K9me3 peptide binding; note: nearly all actives have a fitted effect of over 70% in size
Target sequence (P83916 whole entry, looked up): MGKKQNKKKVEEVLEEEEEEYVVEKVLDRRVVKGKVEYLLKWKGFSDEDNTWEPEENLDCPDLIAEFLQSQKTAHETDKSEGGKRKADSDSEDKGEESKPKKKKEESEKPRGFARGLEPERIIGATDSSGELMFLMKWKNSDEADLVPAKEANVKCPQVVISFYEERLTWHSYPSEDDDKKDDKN
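Compound inhibition of the preformed complex between 50 nM HP1-beta and 50 nM biotinylated H3K9me3 peptide was read by AlphaScreen. Buffer was PBS pH 7.4 with 0.01% Tween-20. Incubations ran 30 min at room temperature, with 10 ug/mL donor/acceptor beads.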
GLS inhibitor – qHTS for Inhibitors of Glutaminase (GLS) | GLS enzymatic activity, qHTS titration | Glutaminase kidney isoform, mitochondrial (Homo sapiens), O94925 | 410,000 compounds, 0.21% hits | AID 624170, 2012 | Potency, µM (top dose mostly 45.5 µM), for the others: at the highest dose activity change, negative = inhibition, actives largely listed as inhibitors; note: % is set by controls: 0 for no effect and ±100 for the full control effect
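Two-point fluorescence kinetic (t0, 30 min RT) for hKGA; glutamate detected via glutamate oxidase–HRP–Amplex Red. Substrate: 1 mM L-glutamine solution; buffer 45 mM KH2PO4, pH 8.2.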
L3MBTL1 inh – qHTS Assay for the Inhibitors of L3MBTL1; AlphaScreen L3MBTL1–H3K9me1 peptide binding; Potency, µM (doses to about 57.1 µM), for inactives: at the highest dose activity, negative = inhibition, hits mostly inhibitors; 230,000 compounds, 0.66% hits; note: % is set by controls: 0 for no effect and ±100 for the full control effect; nearly all actives have a fitted effect of over 60% in size
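Read-out is AlphaScreen signal from streptavidin donor and nickel chelate acceptor beads (10 ug/mL final each) bridging L3MBTL1 (50 nM) and biotinylated K9-monomethylated H3(1-15) peptide (75 nM), after 30 min compound exposure at room temperature.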
JMJD2A Tudor inh – qHTS Assay for Inhibitors of JMJD2A-Tudor Domain; Potency, µM (top dose mostly 114 µM), for the others: top-dose activity change, negative = inhibition, actives largely listed as inhibitors; AlphaScreen JMJD2A-Tudor / H3K4me3 peptide binding; Lysine-specific demethylase 4A (Homo sapiens), O75164; 390,000 compounds, 4.4% hits; note: % is set by controls: 0 for no effect and ±100 for the full control effect; nearly all actives have a fitted effect of over 50% in size
G9a inh – qHTS Assay for Inhibitors of Histone Lysine Methyltransferase G9a; G9a H3K9 monomethylation, AlphaScreen, 2 h; AID 504332, 2011; 350,000 compounds, 8.8% hits; Potency, µM (series often up to 102 µM), for the others: top-dose activity, negative = inhibition, actives largely listed as inhibitors; note: % is set by controls: 0 for no effect and ±100 for the full control effect; nearly all actives have a fitted effect of over 75% in size
Target sequence (Q96KQ7 913-1193 limits assumed): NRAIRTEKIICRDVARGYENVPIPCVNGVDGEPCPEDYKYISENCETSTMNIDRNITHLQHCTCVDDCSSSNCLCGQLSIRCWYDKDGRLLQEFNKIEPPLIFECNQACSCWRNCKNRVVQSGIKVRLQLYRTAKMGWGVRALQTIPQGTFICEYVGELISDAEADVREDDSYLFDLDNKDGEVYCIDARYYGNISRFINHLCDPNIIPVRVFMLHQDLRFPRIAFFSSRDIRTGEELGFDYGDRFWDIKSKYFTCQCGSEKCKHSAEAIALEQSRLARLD
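Quantitative HTS format: methyltransferase activity on a biotin-tagged H3K9 peptide is measured by AlphaScreen, using a rabbit anti-monomethyl-H3K9 antibody with streptavidin donor and anti-IgG acceptor beads. Final levels are 20 nM enzyme, 500 nM peptide, 20 uM SAM; 2 h RT.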
BAZ2B inh – qHTS Assay for Inhibitors of BAZ2B | Bromodomain adjacent to zinc finger domain protein 2B (Homo sapiens), Q9UIF8 | AlphaScreen BAZ2B-H3K14Ac peptide displacement | Potency, µM (titrated, usually from 114 µM), without a hit: at the top dose activity change, negative = inhibition, usual class: inhibitors | 360,000 compounds, 4.4% hits | AID 504333, 2011; note: % is set by controls: 0 for no effect and ±100 for the full control effect; nearly all actives have a fitted effect of over 60% in size
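AlphaScreen displacement of biotin-H3(5-23)K14Ac peptide (50 nM final) from BAZ2B (50 nM final) in PBS pH 7.4, 0.01% Tween-20; complex preformed 30 min RT, then compounds (top 110 uM) 30 min RT, beads 20 min dark.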
* = called active by the depositor; ? = inconclusive; . = no result shown; [ ] = dose if it differs, or a comment. Calls come from the whole dose curve; as a rule, active = well fitted curve in the direction sought with a large enough effect; inconclusive = small, poorly fitted or top-dose-only effect, or another doubt; inactive = no such curve, though single readings can be large; an effect the other way counts as inactive or inconclusive. Potency is the fitted concentration of half-maximal effect.

SMILES	HP1b chromo inh	GLS inhibitor	L3MBTL1 inh	JMJD2A Tudor inh	G9a inh	BAZ2B inh
Cc1ccccc1C(c1c(C)n(C)n(-c2ccccc2)c1=O)c1c(C)n(C)n(-c2ccccc2)c1=O	42%	-11%	.	-4%	1%[59 µM]	1%
Cc1cc(-c2ccccc2)c(C#N)c(=S)[nH]1	79µM*	-6%	2%	6.3µM*	1.3µM*	-9%
COc1ccc(F)cc1S(=O)(=O)NCC(c1ccco1)S(=O)(=O)c1cccs1 (stereo unspecified)	0%	-7%	.	-13%	5%[59 µM]	-15%
C[N+]1(CC(=O)OCCCc2ccccc2)CCCC1	21%	-3%	-1%	?	10µM*	56µM*
NC(=O)C1CCN(Cc2ccc(OCc3ccccc3)cc2)CC1	?	7%	1%	3.5µM*	10µM*	56µM*
COc1cccc(-c2nc(CS(=O)(=O)CC(=O)Nc3c(C)cc(C)cc3C)c(C)o2)c1	25%	-2%	.	-12%	-18%[59 µM]	?
O=S(=O)(c1ccc(Cl)cc1)c1cnc2ccccc2n1	28%	-8%	3%	-29%	-1%	-17%
CCOC(=O)C(=CNNc1c(C)csc1C(=O)OC)C(=O)OCC	43%	20%	-8%	-20%	8.9µM*	-22%
O=C(O)CSCC(=O)Nc1ccc(-c2nc3ccccc3s2)cc1	9%	13%	-5%	-30%	45µM*	-1%
O=C(Nc1cccc(C(=O)Nc2cccc(C(F)(F)F)c2)c1)c1ccc(=O)[nH]c1	25%	-1%	.	-1%	-10%	3%
COc1ccc(NC(=O)COC(=O)Cn2nnc3ccccc32)cc1	37%	3%	-24%	-10%	19%	-5%
CN1CCN(S(=O)(=O)c2ccc(Nc3ccc(F)cc3)c([N+](=O)[O-])c2)CC1	-26%	2%	-3%	?	56µM*	?
COC(=O)CC(NC(=S)NC(=O)c1ccccc1)c1ccc(Br)cc1 (stereo unspecified)	25%	-4%	.	-8%	40µM*	-19%
Cc1ccc(NC(=O)CN2CCN(C)CC2)cc1Br	?	-1%	-7%	5.6µM*	.	50µM*
COc1ccc2sc(N(CCN(C)C)C(=O)c3cc(Cl)sc3Cl)nc2c1	7%	3%	.	-34%	?	.
O=C(O)c1n[nH]c2ccccc12	-2%	-5%	1%	28µM*	?	-27%
O=C(O)c1cccc(-n2c(/C=C/c3cccc([N+](=O)[O-])c3)nc3ccccc3c2=O)c1	-1%	4%	.	-15%	2%[0.501 µM]	-37%
O=C(Cn1c(=O)n(CCc2ccccc2)c(=O)c2cccnc21)Nc1ccc(F)cc1	30%	3%	.	-16%	5%[59 µM]	5%
Cc1nc2ccc(NC(=O)c3cccc(C(F)(F)F)c3)cc2o1	21%	-8%	5%	-9%	-28%[59 µM]	2%
CC1CCC/C(=C\c2ccc(O)cc2)C1=O (stereo unspecified)	22%	-5%	.	-6%	.	.
CCOC(=O)c1c(C)c(C(=O)NCc2ccc(Cl)cc2)c(C)n1CC	12%	-1%	.	-19%	0%[59 µM]	-1%
CSc1ccccc1NC(=S)N/N=C/c1cccn1Cc1cccc(C)c1	-3%	?	.	-33%	25µM*	8.9µM*
O=C(Nc1cccc(Cl)c1)c1ccc(NCCCN2CCOCC2)c([N+](=O)[O-])c1	?	0%	-9%	?	14%[0.501 µM]	45µM*
CCN(CC)c1ccc(NC(=O)COC(=O)/C=C/c2nc3ccccc3s2)cc1	-6%	9%	-8%	?	6.3µM*	-26%
CC(C(=O)O)N1C(=O)/C(=C/c2cccn2C)SC1=S (stereo unspecified)	?	9%	-11%	-7%	?	-27%
SMILES	HP1b chromo inh	GLS inhibitor	L3MBTL1 inh	JMJD2A Tudor inh	G9a inh	BAZ2B inh
COC(=O)c1cc(=O)n(CCc2ccc(OC)cc2)c(=Nc2ccc(F)c(Cl)c2)s1	-14%	2%	.	?	?	-38%
CCN(C(=O)c1coc(=O)c2ccccc12)c1ccccc1C	34%	-2%	.	-10%	-22%[59 µM]	-15%
S=c1[nH]nc(-c2ccccn2)n1/N=C/c1ccco1	23%	-7%	20µM*	7.1µM*	.	8.9µM*
COc1ccccc1N1CCN(C(=O)CSc2nnc(NC(=O)c3ccco3)s2)CC1	15%	2%	3%	-3%	50µM*	-5%
O=C(NCCc1ccccc1)c1ccc2c(=O)[nH]c3c(C(=O)NCC4CCCO4)sc(=S)n3c2c1 (stereo unspecified)	?	4%	.	45µM*	-11%[0.501 µM]	35µM*
COc1ccc2oc(=O)c(C(=O)N3CCN(C(=O)c4ccco4)CC3)cc2c1	-7%	2%	.	79µM*	18µM*	8%
COc1ccc(C=C(C#N)C(=O)c2ccccc2)cc1	.	11%	.	.	.	.
CCN(CC)CCOCCOC(=O)C(CC)(CC)c1ccccc1 (tested in a mixture with another compound)	.	4%	.	.	-1%[59 µM]	.
COc1ccc(CSCCc2n[nH]c(=S)n2-c2ccccc2)cc1	-3%	4%	?	50µM*	?	?
CCCCCC(=O)Nc1ccc(NC(=O)c2cc3ccccc3o2)c(OC)c1	8%	2%	.	-15%	-4%[59 µM]	-6%
CCc1ccccc1NC(=O)C1CCN(c2nn3c(=O)cc(C)nc3s2)CC1	22%	-16%	.	-12%	4%[59 µM]	-9%
Cc1cccc(OCC(=O)N2CCC(N3CCCCCC3)CC2)c1	?	.	0%	3.2µM*	?	?
COc1ccccc1-n1c(CNC(=O)COc2ccccc2)n[nH]c1=S	22%	2%	.	7.1µM*	?	-1%
CN1/C(=C\C=O)C(C)(C)c2ccccc21	11%	-3%	-4%	-21%	4%	.
CC(C)c1ccc(/C=N/N2CCCCC2)cc1	22µM*	2%	-11%	?	10µM*	32µM*
O=C(Nc1ccc(F)c(F)c1)c1cc(S(=O)(=O)NCc2ccc3c(c2)OCO3)ccc1F	29%	2%	.	-26%	3%[59 µM]	3%
O=C(O)c1cccc(Nc2nc3ccccc3nc2NS(=O)(=O)c2cccs2)c1	37%	8%	.	-15%	45µM*	-5%[57.1 µM]
Cc1cc(OC(C)C(=O)N(Cc2ccco2)Cc2ccco2)cc(C)c1Cl (stereo unspecified)	23%	-9%	.	-19%	-1%[59 µM]	12%
